To fix the notation:
B1: chr7:149068622:149068623:-_ENSMUSG00000025139_ENSMUST00000001950|mus_hu|mus_mus_mus_hu_False|78_88 (ssRNA)
RNA: GGGAGUUCUACAGUCCGACGAUCGUGAGGCCUCUGAGUGUGGCUUGUGCUCUGCAGUGUCUGCAGUUUGUUAAUAUCACGGAACAUACCAUCUAGAACGUUCCAGUCCCGCCUGACACCUUCAUUCCCAAUGGAGAAGAAAUCCAACAGAGGAUUGAGCAUCA
B2: chr5:135101456:135101457:-_ENSMUSG00000040731_ENSMUST00000036125|mus_mus|motif|central (ssRNA)
RNA: GGGAGUUCUACAGUCCGACGAUCACCCAAGAGUGCACCGUCAUAAGUCAGAGCCUCCUUCAGGGAAUCCACCUCAUCAAAUUCGGCAUAGCAGAACCCUUUAAAUUUGUCUGUGUCUUUGUCUCUGACUAGCCGCACACUCCGCAACAGAGGAUUGAGCAUCA
B3: chrX:130830059:130830060:+_ENSMUSG00000033578_ENSMUST00000037687|mus_mus|FALSE|FALSE (ssRNA)
RNA: GGGAGUUCUACAGUCCGACGAUCGGGCCAUGAUAGUUAUGGUUCGUGGGGAUGCCAUGGGGUCACCAAGGCAGGUCCCAACUAAUCCCUCUGCUUUGCGCAGCCCGGCUGUCAAGGCGCAGGCAGUUAGCACAGGGAGAGCUACAACAGAGGAUUGAGCAUCA
B4: chr1:163117127:163117128:-_ENSG00000143248_ENST00000313961|hu_mus|FALSE|FALSE (ssRNA)
RNA: GGGAGUUCUACAGUCCGACGAUCUGCUACAAAGGAUGUAACUCAACUCACAGGGCAACUUUUGGAAGCCUGACCAGAUGACUACUUGAUUAGCUCCUUAUAAAAUUCAGAGCGCACAAAGCGGGGCAGAGAAUCCUUCUCCAUCAACAGAGGAUUGAGCAUCA
B5: 139258410_139258530_201_CDS_ENSG00000114115_ENST00000232219|human|control|control (ssRNA)
RNA: GGGAGUUCUACAGUCCGACGAUCGCGGGACGGCUGGAGACUGCCGGGACAGCGGCUGCCGGUGCUACGCGGGUGGUGGGCGGCCCGGAAAUGAGCGCCCUCCGGGGACAGGGGGCUCUGCGGGGCGGCGACAGCUGGAUUCCCCAACAGAGGAUUGAGCAUCA
B6: chr2:65539780:65539781:-_ENSG00000198369_ENST00000356388|hu_hu|motif|central (ssRNA)
RNA: GGGAGUUCUACAGUCCGACGAUCUUUGCAAAACAACAAGCAAAAUUUCUUACUUCACUAGUAUCCUAUUCUAAUAUUGCGGAAUUUUUAGAAGUGGUGGCAACACAAUUUAAAAAAUGUUCUACUUUAGGGGUAAUGGGGAGGCAACAGAGGAUUGAGCAUCA
B7: chr17:56552419:56552420:-_ENSMUSG00000013236_ENSMUST00000086828|mus_mus|motif|central (ssRNA)
RNA: GGGAGUUCUACAGUCCGACGAUCUUUGUUUUUUUCUUAAAAAAAAAAAAGAAAAAAAGAAAAAGAAAAAAAAUAUACACGGUUAAAAAAAAAUAAGAAAAAAAAUGUUGCCAAAAGGCAGGCAGGGGAGUGCGGAAGCAGAGGCAACAGAGGAUUGAGCAUCA
B8: chr17:56552419:56552420:-_ENSMUSG00000013236_ENSMUST00000086828|mus_mus|mus_mus_mus_hu_False|18_28 (ssRNA)
RNA: GGGAGUUCUACAGUCCGACGAUCAAAAAAUACACUAUUUAAAAAAAAUGAAAUGUCACGGGAUACAGUUACACUGAGAGUUUUAAAAGAAAGCUGGAUUCUGGUCCUUGCCAAAAGGCAGGCAGGGGCAGAGCGGGGAGGAGCCAACAGAGGAUUGAGCAUCA
B9: chr17:56552419:56552420:-_ENSMUSG00000013236_ENSMUST00000086828|mus_mus|FALSE|FALSE (ssRNA)
RNA: B7 RNA with G80U, G81A

Substitutions are numbered along the chain they refer to. Over roughly 24,000 sequences, “enrichment r” has its median near 0.99; the highest 2% begin near 3.7. The sample holds the highest values, similar sequences and a random draw of the others, so the mix is not that of the screen.

The test addresses T1, UNK ZnF1-3 (human, UniProt Q9C0B0 31-174).
T1 sequence: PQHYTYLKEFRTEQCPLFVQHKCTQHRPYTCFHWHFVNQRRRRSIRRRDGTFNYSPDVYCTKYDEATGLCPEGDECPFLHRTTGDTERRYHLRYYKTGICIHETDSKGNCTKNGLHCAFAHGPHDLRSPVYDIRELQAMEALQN
The test can be described thus: nsRBNS (natural sequence RNA bind-n-seq); RBNS binding buffer (assumed for nsRBNS): 25 mM Tris pH 7.5, 150 mM KCl, 3 mM MgCl2, 0.01% Triton X-100, 500 ug/ml BSA, 20 U/ml SUPERase-In, 4 C; UNK is unkempt and MSI1 is Musashi-1; names of the RNAs are library labels; protein concentration not given here; high values mean tight binding.
For the molecule B1, the binding signal is 0.733 enrichment R. To B2 belongs 0.437 enrichment R; to B3, 0.967 enrichment R.

B4: the binding signal was found to be 1.14 enrichment R. As for B5, the binding signal was determined as 1.1 enrichment R.

As to B6, the binding signal is 3.44 enrichment R. To B7 belongs 15.8 enrichment R; to B8, 3.67 enrichment R; to B9, 19.2 enrichment R.

(Values after PMC12136788.)
